We go through 13 compounds from PubChem BioAssay (NCI).

About 83,000 compounds went through this panel and 20% of them were active in at least one assay; those are over-represented in the sample as a whole.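 Results are percent growth after 48 hours of single-concentration exposure. 100 means growth as in untreated cells, lower positive values show inhibition; negative values down to -100 show cell death.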 Unmarked numbers belong to inactive results. Active and inactive are the calls of the source. Rule for the calls: active = growth percent below 10; inactive = the rest.

Test systems include DU-145 prostate; K-562 leukemia; MALME-3M melanoma; MDA-MB-231 breast; RXF 393 renal; SF-268 CNS; SF-295 CNS; SF-539 CNS; UACC-257 melanoma; M14 melanoma.
What all share (assay): NCI-60 one-dose screen, 48 h (100 = growth as untreated, 0 = no growth, -100 = all killed)
Common to all, as to conditions: 10 µM unless noted

As for `CCOC(=O)C(=CCC(C)C)C(=O)OCC`, the growth in the test with DU-145 prostate is 99.3%; in the test with K-562 leukemia, 125%; in the test with MALME-3M melanoma it was 120%; in the test with MDA-MB-231 breast it was 99.6%; with RXF 393 renal, 113%; in the test on SF-268 CNS, 94.9%. For the same compound, the growth in the test on SF-295 CNS is 120%; in the test with SF-539 CNS it was 95.7%; in the test with UACC-257 melanoma it was 110%; in the test with M14 melanoma it was 95.7%.

Turning to `CCCN1C(=O)/C(=c2\sc3n(c2=O)C2C(NN=3)N(CC)C(=O)N2CC)c2ccccc21` (stereo not given), the growth in the test on DU-145 prostate was 13.6%; in the test with K-562 leukemia it was 9.52% (active); in the test with MALME-3M melanoma, 45.4%; in the test on MDA-MB-231 breast, 13.9%; with RXF 393 renal, 17.3%; in the test with SF-268 CNS, 58.7%. For the same compound, the growth was 7.46% (active) in the test with SF-295 CNS, -17% (active) in the test with SF-539 CNS, 24.5% in the test with UACC-257 melanoma and 17.5% in the test with M14 melanoma.

As to `O=c1ccc2nc(-c3ccccn3)nn(-c3ccccc3)c-2c1`, the growth in the test with DU-145 prostate was 91%; in the test with K-562 leukemia, -8.79% (active); with MALME-3M melanoma, -20.6% (active); in the test with MDA-MB-231 breast, 68.4%; in the test with RXF 393 renal, 65%; in the test on SF-268 CNS, 98%. The growth in the test with SF-295 CNS was 96.3%; with SF-539 CNS, 103%; in the test with UACC-257 melanoma, 60.3%; in the test on M14 melanoma, 90.3%.

For `OB(O)c1ccsc1-c1nc2ccc3[nH]ncc3c2c2c1CCCC2`, the growth is 47.3% in the test on DU-145 prostate; 55.9% in the test on K-562 leukemia; 77.9% in the test with MALME-3M melanoma; 70.3% with MDA-MB-231 breast; 19.2% with RXF 393 renal; 58.9% with SF-268 CNS. In addition, the growth with SF-295 CNS is 69.6%; in the test on SF-539 CNS it was 45.2%; with UACC-257 melanoma, 85.5%; in the test with M14 melanoma, 41.4%.

Regarding `COC1=CC(c2ccc[nH]2)=N/C1=C\c1[nH]c(C)c(C(=O)Oc2ccccc2)c1C`, the growth is 9.64% (active) in the test on DU-145 prostate; 8.48% (active) in the test on K-562 leukemia; -79.6% (active) in the test on MALME-3M melanoma; -69.2% (active) in the test on MDA-MB-231 breast; -9.71% (active) in the test on RXF 393 renal; 14.9% in the test with SF-268 CNS. Also, the growth was -74.9% (active) in the test with SF-295 CNS, -74.6% (active) in the test on SF-539 CNS, -54.9% (active) with UACC-257 melanoma and -59.2% (active) in the test with M14 melanoma.

As for `COc1ccc(C/C(C)=C(/c2ccc(OCCN3CCCC3)cc2)c2ccc(OC(=O)NCc3ccccc3)cc2)cc1`, the growth in the test with DU-145 prostate was 95%; in the test on K-562 leukemia, 1.16% (active); in the test with MALME-3M melanoma, 83.6%; with MDA-MB-231 breast it was 101%; with RXF 393 renal, 76.8%; in the test on SF-268 CNS it was 86.5%. The growth with SF-295 CNS was 95.2%; in the test with SF-539 CNS it was 82.5%; with UACC-257 melanoma, 107%; with M14 melanoma it was -20.8% (active).

Take `O=C1/C(=C/c2ccc(F)c(F)c2)CN(C(=O)C(Cl)Cl)C/C1=C\c1ccc(F)c(F)c1`: the growth is -98.1% (active) in the test on DU-145 prostate; -19.4% (active) in the test with K-562 leukemia; -80.2% (active) with MALME-3M melanoma; -73.7% (active) in the test with MDA-MB-231 breast; -93.1% (active) in the test with RXF 393 renal; -39.4% (active) in the test with SF-268 CNS. In addition, the growth in the test with SF-295 CNS is -96.8% (active); in the test on SF-539 CNS, -98.9% (active); in the test with UACC-257 melanoma, -74.8% (active); in the test on M14 melanoma it was -90.1% (active).

`Nc1n[nH]c2cccc(C#Cc3cccc(NC(=O)c4ccc(N5CCOCC5)c(C(F)(F)F)c4)c3)c12`: the growth is 25.7% in the test with DU-145 prostate; 0.995% (active) in the test on K-562 leukemia; 11.2% in the test with MALME-3M melanoma; -22.3% (active) with MDA-MB-231 breast; -66% (active) in the test with RXF 393 renal; 23.4% in the test with SF-268 CNS. The growth in the test with SF-295 CNS is -36.9% (active); with SF-539 CNS, -56% (active); in the test with UACC-257 melanoma, 17.6%; in the test with M14 melanoma, 3.69% (active).

For the compound `c1cc(NCCCCN2CCOCC2)c2ccc3c(ccc4c(NCCN5CCOCC5)ccnc43)c2n1`, the growth with DU-145 prostate is 80.8%; in the test on K-562 leukemia, 66.5%; in the test with MALME-3M melanoma, 99.9%; in the test with MDA-MB-231 breast it was 71%; with RXF 393 renal, 72.5%; in the test on SF-268 CNS, 101%. Also, the growth was 97.9% with SF-295 CNS, 82.3% with SF-539 CNS, 116% in the test on UACC-257 melanoma and 92.7% in the test with M14 melanoma.

Turning to `C#Cc1cc(C(=O)Nc2ccc(CN3CCN(C)CC3)c(C(F)(F)F)c2)ccc1C`, the growth was 85.8% in the test with DU-145 prostate; 7.97% (active) with K-562 leukemia; 23.6% in the test with MALME-3M melanoma; 59.2% in the test on MDA-MB-231 breast; 76.3% in the test on RXF 393 renal; 82.5% with SF-268 CNS. Besides, the growth is 77% in the test on SF-295 CNS, 44% in the test on SF-539 CNS, -32.9% (active) in the test with UACC-257 melanoma and -70.4% (active) in the test on M14 melanoma.

For `COc1ccc(-c2ccc(-c3ccc(C(=N)N)cn3)s2)cc1Cl`, the growth in the test with DU-145 prostate is -47% (active); in the test with K-562 leukemia, -47.8% (active); with MALME-3M melanoma, -88% (active); in the test with MDA-MB-231 breast it was -77.9% (active); in the test on RXF 393 renal it was 64.5%; in the test with SF-268 CNS, -30.5% (active). Besides, the growth is -80.9% (active) with SF-295 CNS, -93.5% (active) with SF-539 CNS, -60.8% (active) in the test on UACC-257 melanoma and -81.7% (active) with M14 melanoma.

For the compound `CCN1CCN(C(=O)[C@]23CC[C@@H](C)[C@H](C)[C@@H]2C2=CC[C@@H]4[C@@]5(C)CCC(=O)C(C)(C)[C@@H]5CC[C@@]4(C)[C@]2(C)CC3)CC1`, the growth in the test with DU-145 prostate is 41.5%; with K-562 leukemia it was 2.78% (active); in the test with MALME-3M melanoma it was -85.7% (active); in the test with MDA-MB-231 breast, -28.6% (active); with RXF 393 renal, -6.14% (active); in the test on SF-268 CNS, 39.7%. Also, the growth is 24.8% in the test on SF-295 CNS, -79.8% (active) with SF-539 CNS, -23.9% (active) in the test on UACC-257 melanoma and -41.6% (active) with M14 melanoma.

With `N=C1/C(=C2\NC3C=CC=CC3S2)C(c2ccc(Cl)cc2)C2C(=O)N(c3ccccc3)C(=S)N12` (stereo not given), the growth with DU-145 prostate was 114%; with K-562 leukemia, 102%; in the test on MALME-3M melanoma, 100%; in the test on MDA-MB-231 breast it was 102%; in the test with RXF 393 renal, 95.7%; with SF-268 CNS, 99.5%. Also, the growth is 103% in the test with SF-295 CNS, 99.4% in the test with SF-539 CNS, 107% in the test with UACC-257 melanoma and 102% in the test on M14 melanoma.
